Measured values: PubChem BioAssay AID1159580 (chemical genetic matrix, 2015)
The campaign covered roughly 5,500 compounds. About 2,000 (36%) were called active. Not shown: some 18% with an inconclusive outcome. Rule as the data show it: active = normalized growth mostly below about 0.91 (no sharp cut-off); inconclusive = no clear call, values can overlap the other calls; inactive = mostly above about 0.92. The list shows a part of the results.

Experiment: chemical genetic growth profiling, strain panel (AID 1159580);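 also: tested at 20 µM; growth read once vehicle control cultures reached saturation at 30 °C; 1 = growth at the plate median or of vehicle wells; lower values mean less growth of the strain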
Details: S. cerevisiae deletion strains, growth OD

Measured: normalized growth

COc1ccc(CCN(C)CCCC(C#N)(c2cc(OC)c(OC)c(OC)c2)C(C)C)cc1OC (stereo not given)
inactive: locus YAL040C, strain CLN3, active compounds read low 1.01 | locus YCL061C, strain MRC1 (second series), active compounds read low 0.995 | locus YDR150W, strain NUM1, active compounds read low 1.01 | locus YDR363W, strain ESC2, active compounds read low 0.97 | locus YER002W, strain NOP16, active compounds read low 1.03 | locus YGR078C, strain PAC10, active compounds read low 1.03 | locus YJR075W, strain HOC1, active compounds read low 1 | locus YMR307W, strain GAS1, active compounds read low 1.02 | locus YNL153C, strain GIM3, active compounds read low 1.02 | locus YNL175C, strain NOP13, active compounds read low 1.01 | locus YNL197C, strain WHI3, active compounds read low 1.01 | locus YNL224C, strain SQS1, active compounds read low 1.01 | locus YOR083W, strain WHI5 (second series), active compounds read low 1 | locus YPL055C, strain LGE1, active compounds read low 1 | locus YPL241C, strain CIN2, active compounds read low 1.01
